Source: the supplement of paper PMC11732987, “Enantioselective OTUD7B fragment discovery through chemoproteomics screening and high-throughput optimisation” (Communications Chemistry, 2025)

Assays:
Experiment in all cases: log2 ratio of Biotin-Ahx-Ub-VS probe labelling (fragment/DMSO); higher = less target engagement (more negative = stronger competition), active = hit call of the paper (q ≤ 0.05, log2 ratio ≤ -1)
Conditions in all cases: compound concentration: 200 uM; treatment time: 3 h
[1] = molecular target: USP34 (UniProt Q70CQ2)
Chain of USP34 (Q70CQ2 whole entry, the tested form may be a part): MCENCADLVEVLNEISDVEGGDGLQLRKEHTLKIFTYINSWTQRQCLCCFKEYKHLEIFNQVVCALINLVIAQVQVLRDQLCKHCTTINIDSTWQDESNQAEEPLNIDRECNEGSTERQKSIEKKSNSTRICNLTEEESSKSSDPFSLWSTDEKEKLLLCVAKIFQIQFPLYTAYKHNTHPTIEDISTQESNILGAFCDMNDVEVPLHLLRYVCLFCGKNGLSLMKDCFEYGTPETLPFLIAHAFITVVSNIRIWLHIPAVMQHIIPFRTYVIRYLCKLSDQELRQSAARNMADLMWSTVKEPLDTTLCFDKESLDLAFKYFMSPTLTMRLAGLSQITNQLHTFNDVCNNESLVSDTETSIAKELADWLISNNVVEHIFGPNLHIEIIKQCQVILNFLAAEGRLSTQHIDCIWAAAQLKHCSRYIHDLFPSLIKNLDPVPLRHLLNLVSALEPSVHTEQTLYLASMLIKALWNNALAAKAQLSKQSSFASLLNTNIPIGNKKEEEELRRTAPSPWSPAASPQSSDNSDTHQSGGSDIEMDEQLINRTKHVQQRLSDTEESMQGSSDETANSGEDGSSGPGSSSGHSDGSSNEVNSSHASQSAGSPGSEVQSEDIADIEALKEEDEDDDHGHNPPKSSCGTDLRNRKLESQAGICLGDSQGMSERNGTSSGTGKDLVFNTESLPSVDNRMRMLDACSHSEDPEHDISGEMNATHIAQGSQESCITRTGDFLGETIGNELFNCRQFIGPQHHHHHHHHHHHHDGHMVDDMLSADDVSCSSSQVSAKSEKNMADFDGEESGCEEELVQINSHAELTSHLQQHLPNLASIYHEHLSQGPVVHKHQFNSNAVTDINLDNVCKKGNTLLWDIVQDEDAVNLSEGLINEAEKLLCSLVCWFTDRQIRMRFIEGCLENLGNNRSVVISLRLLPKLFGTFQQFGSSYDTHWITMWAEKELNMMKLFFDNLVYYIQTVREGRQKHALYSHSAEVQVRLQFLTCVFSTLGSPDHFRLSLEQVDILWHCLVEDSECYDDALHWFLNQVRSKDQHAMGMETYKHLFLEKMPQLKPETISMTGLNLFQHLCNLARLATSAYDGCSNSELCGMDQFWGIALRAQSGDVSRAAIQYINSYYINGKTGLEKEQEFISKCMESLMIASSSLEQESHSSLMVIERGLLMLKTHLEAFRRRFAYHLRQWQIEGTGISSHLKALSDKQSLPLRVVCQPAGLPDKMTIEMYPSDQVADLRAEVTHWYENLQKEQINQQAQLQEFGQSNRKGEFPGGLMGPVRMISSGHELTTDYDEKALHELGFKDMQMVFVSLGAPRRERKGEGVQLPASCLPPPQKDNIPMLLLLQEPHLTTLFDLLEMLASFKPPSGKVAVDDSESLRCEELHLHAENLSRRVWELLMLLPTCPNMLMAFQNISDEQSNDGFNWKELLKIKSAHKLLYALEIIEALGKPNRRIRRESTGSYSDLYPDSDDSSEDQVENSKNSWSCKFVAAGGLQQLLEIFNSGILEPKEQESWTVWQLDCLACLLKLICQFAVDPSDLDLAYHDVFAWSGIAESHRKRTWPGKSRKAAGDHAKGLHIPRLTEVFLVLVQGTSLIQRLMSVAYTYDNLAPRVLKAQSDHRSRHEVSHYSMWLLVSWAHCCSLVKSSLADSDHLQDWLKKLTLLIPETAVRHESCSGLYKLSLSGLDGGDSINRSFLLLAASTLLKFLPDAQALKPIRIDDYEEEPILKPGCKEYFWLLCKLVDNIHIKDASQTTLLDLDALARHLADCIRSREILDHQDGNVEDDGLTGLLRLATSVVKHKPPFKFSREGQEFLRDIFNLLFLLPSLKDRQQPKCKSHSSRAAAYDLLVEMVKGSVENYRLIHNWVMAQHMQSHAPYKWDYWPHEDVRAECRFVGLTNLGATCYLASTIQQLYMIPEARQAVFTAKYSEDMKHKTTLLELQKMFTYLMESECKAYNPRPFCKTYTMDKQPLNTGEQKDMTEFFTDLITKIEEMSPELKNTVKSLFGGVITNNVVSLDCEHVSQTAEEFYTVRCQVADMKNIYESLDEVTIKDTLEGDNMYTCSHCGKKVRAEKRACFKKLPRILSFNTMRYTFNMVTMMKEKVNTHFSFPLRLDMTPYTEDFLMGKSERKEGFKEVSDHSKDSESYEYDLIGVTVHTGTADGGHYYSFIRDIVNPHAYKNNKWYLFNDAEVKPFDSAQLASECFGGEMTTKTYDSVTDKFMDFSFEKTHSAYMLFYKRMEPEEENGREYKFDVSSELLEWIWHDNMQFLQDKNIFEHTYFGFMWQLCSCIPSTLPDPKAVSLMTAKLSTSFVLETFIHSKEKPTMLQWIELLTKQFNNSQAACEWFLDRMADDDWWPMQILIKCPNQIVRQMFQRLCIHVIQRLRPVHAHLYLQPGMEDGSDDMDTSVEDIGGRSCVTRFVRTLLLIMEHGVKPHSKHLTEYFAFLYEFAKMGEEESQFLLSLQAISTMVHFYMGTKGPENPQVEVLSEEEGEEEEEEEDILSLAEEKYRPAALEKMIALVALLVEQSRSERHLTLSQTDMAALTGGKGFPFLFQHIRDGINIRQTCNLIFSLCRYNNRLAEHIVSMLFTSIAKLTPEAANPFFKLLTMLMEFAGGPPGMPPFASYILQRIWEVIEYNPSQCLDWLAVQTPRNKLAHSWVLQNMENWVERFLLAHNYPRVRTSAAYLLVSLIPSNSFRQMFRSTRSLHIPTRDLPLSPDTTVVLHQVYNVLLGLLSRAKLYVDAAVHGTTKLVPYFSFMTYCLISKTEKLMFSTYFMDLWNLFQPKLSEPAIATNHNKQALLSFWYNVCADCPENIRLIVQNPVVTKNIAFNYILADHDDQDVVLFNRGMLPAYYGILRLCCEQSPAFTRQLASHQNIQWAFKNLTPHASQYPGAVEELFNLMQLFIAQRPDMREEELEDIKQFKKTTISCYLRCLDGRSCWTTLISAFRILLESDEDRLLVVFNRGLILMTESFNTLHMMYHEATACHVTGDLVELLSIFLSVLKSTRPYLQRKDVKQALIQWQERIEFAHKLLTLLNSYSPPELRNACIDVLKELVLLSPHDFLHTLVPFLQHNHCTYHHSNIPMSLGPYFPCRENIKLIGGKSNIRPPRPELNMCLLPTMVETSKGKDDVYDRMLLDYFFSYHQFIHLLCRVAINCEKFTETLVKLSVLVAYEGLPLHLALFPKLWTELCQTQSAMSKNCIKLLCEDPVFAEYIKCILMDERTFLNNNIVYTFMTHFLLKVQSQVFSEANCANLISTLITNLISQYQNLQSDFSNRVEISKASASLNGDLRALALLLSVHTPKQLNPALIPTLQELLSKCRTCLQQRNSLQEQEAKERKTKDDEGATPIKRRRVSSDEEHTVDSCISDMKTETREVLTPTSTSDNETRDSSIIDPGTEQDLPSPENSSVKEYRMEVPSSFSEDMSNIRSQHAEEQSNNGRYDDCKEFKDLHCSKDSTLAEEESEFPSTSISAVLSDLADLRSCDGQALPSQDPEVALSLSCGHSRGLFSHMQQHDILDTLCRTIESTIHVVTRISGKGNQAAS
In short: (§1)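 Average log2 ratios of fragment over vehicle were obtained by unpaired t-test from global-median-normalised Spectronaut label-free quantities. Proteins with ≥2 unique peptides were included. HEK293T lysate (495 µg per sample) was treated in triplicate with fragment at 200 µM or vehicle for 3 h, then with Biotin-Ahx-Ub-VS at 0.5 µM final for 1 h, and labelled DUBs were NeutrAvidin-enriched and run by diaPASEF LC-MS/MS.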

[2] = molecular target: T1, USP36 (UniProt Q9P275)
T1 sequence (whole entry): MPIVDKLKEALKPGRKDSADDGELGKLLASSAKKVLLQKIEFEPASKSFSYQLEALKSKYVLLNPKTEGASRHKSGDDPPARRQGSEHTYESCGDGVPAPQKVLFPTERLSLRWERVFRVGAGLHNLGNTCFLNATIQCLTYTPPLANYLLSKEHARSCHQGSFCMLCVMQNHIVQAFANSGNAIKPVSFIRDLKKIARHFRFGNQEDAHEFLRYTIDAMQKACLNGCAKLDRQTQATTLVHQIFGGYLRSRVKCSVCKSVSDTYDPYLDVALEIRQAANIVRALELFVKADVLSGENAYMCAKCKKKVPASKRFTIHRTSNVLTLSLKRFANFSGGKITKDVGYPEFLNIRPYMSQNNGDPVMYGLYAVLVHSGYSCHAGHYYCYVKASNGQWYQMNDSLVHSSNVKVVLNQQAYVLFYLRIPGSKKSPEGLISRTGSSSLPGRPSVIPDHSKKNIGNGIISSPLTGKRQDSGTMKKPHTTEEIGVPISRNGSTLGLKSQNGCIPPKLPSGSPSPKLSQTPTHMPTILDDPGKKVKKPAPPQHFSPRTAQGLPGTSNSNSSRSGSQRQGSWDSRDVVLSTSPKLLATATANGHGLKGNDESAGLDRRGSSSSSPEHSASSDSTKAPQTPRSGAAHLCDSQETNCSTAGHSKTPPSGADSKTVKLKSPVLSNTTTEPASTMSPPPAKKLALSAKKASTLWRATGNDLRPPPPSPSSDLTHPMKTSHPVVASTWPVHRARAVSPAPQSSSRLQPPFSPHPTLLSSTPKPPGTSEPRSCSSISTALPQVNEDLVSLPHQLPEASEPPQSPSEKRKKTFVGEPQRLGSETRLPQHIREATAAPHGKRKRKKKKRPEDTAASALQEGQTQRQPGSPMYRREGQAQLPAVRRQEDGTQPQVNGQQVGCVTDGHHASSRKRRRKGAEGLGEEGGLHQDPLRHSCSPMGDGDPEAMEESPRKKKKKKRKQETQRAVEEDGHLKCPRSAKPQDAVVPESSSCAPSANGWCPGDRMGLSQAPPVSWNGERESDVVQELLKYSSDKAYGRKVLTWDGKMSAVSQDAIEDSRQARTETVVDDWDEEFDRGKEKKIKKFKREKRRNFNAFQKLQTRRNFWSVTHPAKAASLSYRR
In short: as §1

[3] = molecular target: T2, USP38 (UniProt Q8NB14)
T2 sequence (whole entry): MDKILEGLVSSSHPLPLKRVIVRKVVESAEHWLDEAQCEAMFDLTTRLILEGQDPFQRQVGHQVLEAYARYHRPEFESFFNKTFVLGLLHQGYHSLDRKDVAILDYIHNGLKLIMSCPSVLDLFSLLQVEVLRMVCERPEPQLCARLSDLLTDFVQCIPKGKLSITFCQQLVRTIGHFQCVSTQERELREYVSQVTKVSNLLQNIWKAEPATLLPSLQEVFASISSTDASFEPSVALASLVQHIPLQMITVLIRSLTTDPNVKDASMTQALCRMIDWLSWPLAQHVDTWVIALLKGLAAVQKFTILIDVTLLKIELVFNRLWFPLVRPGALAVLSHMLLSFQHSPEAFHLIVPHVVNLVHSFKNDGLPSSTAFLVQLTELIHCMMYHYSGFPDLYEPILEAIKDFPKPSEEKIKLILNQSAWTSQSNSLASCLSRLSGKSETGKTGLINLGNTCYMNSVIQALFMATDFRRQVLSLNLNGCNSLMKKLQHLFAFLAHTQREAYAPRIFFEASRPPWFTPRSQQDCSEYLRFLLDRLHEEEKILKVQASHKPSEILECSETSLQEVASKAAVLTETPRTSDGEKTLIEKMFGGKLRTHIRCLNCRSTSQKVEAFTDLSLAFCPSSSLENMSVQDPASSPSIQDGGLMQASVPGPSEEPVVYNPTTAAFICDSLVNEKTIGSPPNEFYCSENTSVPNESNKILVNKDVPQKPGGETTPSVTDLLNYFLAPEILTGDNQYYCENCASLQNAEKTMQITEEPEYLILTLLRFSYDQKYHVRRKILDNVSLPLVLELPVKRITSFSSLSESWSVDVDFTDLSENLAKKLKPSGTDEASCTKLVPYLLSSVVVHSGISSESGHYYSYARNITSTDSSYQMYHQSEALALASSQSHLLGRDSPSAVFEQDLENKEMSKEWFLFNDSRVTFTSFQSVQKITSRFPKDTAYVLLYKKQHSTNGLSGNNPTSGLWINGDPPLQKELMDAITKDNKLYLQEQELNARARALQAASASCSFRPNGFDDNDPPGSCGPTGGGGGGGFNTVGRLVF
In short: as §1

[4] = molecular target: T3, USP39 (UniProt Q53GS9)
T3 sequence (whole entry): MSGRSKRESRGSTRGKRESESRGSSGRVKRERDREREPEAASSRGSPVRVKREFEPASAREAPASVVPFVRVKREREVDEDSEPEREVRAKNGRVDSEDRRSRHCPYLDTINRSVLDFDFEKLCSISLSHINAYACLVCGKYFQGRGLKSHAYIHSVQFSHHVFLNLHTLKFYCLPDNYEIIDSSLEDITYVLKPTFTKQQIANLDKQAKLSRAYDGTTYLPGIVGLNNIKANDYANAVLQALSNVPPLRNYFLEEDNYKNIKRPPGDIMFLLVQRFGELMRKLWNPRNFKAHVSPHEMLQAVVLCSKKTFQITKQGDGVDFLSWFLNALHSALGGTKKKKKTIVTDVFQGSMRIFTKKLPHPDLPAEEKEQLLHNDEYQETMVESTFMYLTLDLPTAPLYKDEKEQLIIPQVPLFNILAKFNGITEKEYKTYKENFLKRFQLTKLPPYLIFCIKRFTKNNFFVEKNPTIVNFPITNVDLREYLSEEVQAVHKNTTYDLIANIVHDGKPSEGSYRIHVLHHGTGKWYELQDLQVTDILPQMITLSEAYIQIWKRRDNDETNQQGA
In short: as §1

[5] = molecular target: T4, USP4 (UniProt Q13107)
T4 sequence (whole entry): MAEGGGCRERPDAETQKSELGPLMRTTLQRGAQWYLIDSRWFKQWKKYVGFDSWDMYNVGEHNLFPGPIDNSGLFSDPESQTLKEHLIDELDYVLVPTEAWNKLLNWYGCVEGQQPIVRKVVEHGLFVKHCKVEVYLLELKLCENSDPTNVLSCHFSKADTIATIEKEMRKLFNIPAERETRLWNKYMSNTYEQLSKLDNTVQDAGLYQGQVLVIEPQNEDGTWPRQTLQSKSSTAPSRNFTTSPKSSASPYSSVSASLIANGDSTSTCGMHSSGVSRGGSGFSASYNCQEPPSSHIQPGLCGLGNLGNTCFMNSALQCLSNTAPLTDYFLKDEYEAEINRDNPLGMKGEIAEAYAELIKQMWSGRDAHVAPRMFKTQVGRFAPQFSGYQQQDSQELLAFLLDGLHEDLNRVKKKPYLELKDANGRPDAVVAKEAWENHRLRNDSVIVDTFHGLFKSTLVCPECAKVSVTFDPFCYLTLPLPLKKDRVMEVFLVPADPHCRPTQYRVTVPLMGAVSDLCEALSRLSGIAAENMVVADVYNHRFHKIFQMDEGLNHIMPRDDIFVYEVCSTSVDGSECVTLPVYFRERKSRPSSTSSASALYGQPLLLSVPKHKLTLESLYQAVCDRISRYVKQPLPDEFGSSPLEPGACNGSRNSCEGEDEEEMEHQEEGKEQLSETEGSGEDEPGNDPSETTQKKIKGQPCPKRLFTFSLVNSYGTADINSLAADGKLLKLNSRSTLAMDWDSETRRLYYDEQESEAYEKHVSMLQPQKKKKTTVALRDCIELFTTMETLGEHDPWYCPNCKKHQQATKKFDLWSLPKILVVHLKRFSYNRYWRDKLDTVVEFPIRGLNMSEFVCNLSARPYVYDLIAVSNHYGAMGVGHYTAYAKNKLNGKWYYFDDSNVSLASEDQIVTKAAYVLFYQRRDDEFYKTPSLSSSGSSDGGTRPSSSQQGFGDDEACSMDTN
In short: as §1

Measured: log2 ratio of Biotin-Ahx-Ub-VS probe labelling

O=C(CCl)Nc1nc(-c2cccs2)cs1
inactive: [1] -0.754 | [2] -0.271 | [3] -0.092 | [4] 0.197 | [5] -0.0279
